Bioassay records (PubChem)
USP30 block: inhibitors of human USP30 deubiquitinase | purified USP30, Ub-rhodamine cleavage fluorescence | 47,000 compounds, 5.3% hits | Q70CQ3 | inhibition, % at 25 µM
USP17 inh: inhibitors of human USP17 deubiquitinase. purified USP17, Ub-rhodamine cleavage fluorescence, 3 h. 47,000 compounds, 6.5% hits. A8MUK1. inhibition, % at 50 µM
Target sequence (A8MUK1 whole entry, looked up): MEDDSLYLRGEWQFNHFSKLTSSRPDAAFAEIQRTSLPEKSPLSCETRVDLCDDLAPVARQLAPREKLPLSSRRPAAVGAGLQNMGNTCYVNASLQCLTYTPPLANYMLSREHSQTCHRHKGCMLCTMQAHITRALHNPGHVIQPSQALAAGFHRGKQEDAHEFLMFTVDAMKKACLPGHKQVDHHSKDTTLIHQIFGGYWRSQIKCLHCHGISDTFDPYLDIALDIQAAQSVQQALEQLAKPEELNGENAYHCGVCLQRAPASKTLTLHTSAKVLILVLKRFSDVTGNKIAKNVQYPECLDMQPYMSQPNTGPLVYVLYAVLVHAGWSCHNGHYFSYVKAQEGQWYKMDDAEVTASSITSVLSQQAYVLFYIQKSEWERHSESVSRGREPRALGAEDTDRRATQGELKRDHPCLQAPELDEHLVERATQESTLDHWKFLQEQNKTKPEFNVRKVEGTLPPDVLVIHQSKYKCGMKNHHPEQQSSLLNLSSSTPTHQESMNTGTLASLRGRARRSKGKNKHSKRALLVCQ
OTUD3 block: inhibitors of human OTUD3 deubiquitinase; Q5T2D3; purified OTUD3, Ub-rhodamine fluorescence, 2 h; inhibition, % at 25 µM; 47,000 compounds, 0.7% hits
USP28 inh: inhibitors of human USP28 deubiquitinase; inhibition, % at 25 µM; 47,000 compounds, 3% hits; AID 1645857; purified USP28, Ub-rhodamine cleavage fluorescence, 30 min; Q96RU2
A number is an active result; – = inactive; · = not tested or not shown. Hits are enriched below; roughly 11% of the tested compounds scored in any of these assays. No stated cut-off is given here; in the data, active means inhibition above about 30%; inactive means the rest.

SMILES	USP30 block	USP17 inh	OTUD3 block	USP28 inh
COC(=O)c1ccc(Cn2cnc3ccc(Br)cc3c2=O)o1	–	–	–	80
O=c1cc(CN2CCN(Cc3ccccc3)CC2)c2cc3c(cc2o1)CCC3	–	–	–	–
Cc1c(C(=O)Nc2ccc(F)cc2)nnn1-c1cccc(F)c1	37	–	–	–
Cc1nnc(SCC(=O)c2ccc3c(c2)OCCO3)n1Cc1ccccc1	–	–	–	–
O=C(c1ccc2c(c1)OCO2)N1CCC2(CC(Nc3ccncn3)C2)C1 (stereo not drawn)	–	–	–	–
Cc1ccccc1NC(=O)Cn1c(C)ncc(C(=O)NC2CCCC2)c1=O	–	–	–	–
CC1CCN(C(=O)CSc2nnc(Cc3cccn3C)n2-c2ccc(Cl)cc2)CC1	–	–	–	–
COc1ccc(OC)c(CC(=O)NC2CC3(CCOCC3)Oc3ccccc32)c1 (stereo not drawn)	44	–	–	–
COc1ccc(S(=O)(=O)Nc2ccc3c(c2)CCCN3S(C)(=O)=O)cc1	–	–	–	–
COc1ccc(NC(=O)Cn2cnc3scc(-c4ccc(OC)cc4)c3c2=O)cc1	–	44.7	–	–
O=C(NCCc1c[nH]c2ccccc12)c1cc2occc2c(Nc2ccc(F)cc2)n1	–	–	–	–
O=c1[nH]c(C2CCN(S(=O)(=O)c3ccc(S(=O)(=O)NC4CCCCC4)cc3)CC2)nc2c1nnn2Cc1c(F)cccc1Cl	59	–	–	55
Cc1ccc(C)c(S(=O)(=O)N2CCN(c3nc(-c4cccs4)nc4ccccc34)CC2)c1	31	–	–	–
COc1ccc(-n2nnnc2CNC(=O)C2CC(=O)N(c3ccc(C)cc3)C2)cc1 (stereo not drawn)	–	–	–	–
Fc1ccc(Cc2nc(-c3ccc4nncn4c3)no2)cc1	–	–	–	58
O=S1(=O)CCN(Cc2cccnc2)c2c(F)nc(N3CCOCC3)c(F)c21	–	54	–	–
O=C(CCc1ccc(S(=O)(=O)N2CCOCC2)cc1)OCC(=O)c1ccc(-c2ccccc2)cc1	31	–	–	–
CC(C)C1Cc2c(sc3nc(SCC(=O)Nc4cccc5ccccc45)nc(N)c23)CO1 (stereo not drawn)	–	52	–	–
COCCCNc1ccn2nc(-c3ccc(C)cc3)cc2n1	–	–	–	–
O=C(COc1ccccc1-c1nnc(-c2ccccc2)o1)Nc1ccc(F)cc1F	35	84	–	–
O=C(NC1(c2nn[nH]n2)CCCC1)c1ccccc1	–	·	–	–
COc1ccc(CNC(=O)COc2ccccc2-c2nnc(-c3ccccc3)o2)c(OC)c1	–	–	–	–
O=S1(=O)CCN(CC2CCCO2)c2c(Oc3ccc(F)cc3)nc(F)c(Cl)c21 (stereo not drawn)	–	33.7	–	–
COC(=O)c1cc2c(ccn2C)n1Cc1ccc(F)cc1	–	–	–	–
COc1ccc(OC)c(NC(=O)C2=C(C)Nc3ncnn3C2c2ccccc2OCc2ccc(C)cc2)c1 (stereo not drawn)	–	58	–	–
SMILES	USP30 block	USP17 inh	OTUD3 block	USP28 inh
COc1ccc(NC(=O)[C@H](C)NC(=O)c2cc3c(OC)cccc3[nH]2)cc1Cl	70	86	88	74
Cc1ccc(C2CC(=O)Nc3c2c(C)nn3-c2ccc3nnc(C)n3n2)cc1 (stereo not drawn)	34.8	–	–	–
O=C(Nc1ncc2c(n1)CC(c1ccco1)CC2=O)c1ccco1 (stereo not drawn)	–	–	–	–
Nc1nc(/C=C/c2ccc(Br)cc2)nc(-c2ccccc2O)n1	–	–	–	–
Fc1ccccc1-c1nnc(C2(c3ccc4c(c3)OCO4)CCOCC2)o1	–	–	–	–
CC(C)NS(=O)(=O)c1ccc(OCC(=O)N2CCC(Cc3ccccc3)CC2)cc1	32	–	–	79
Cc1ccc2c(c1)c(=O)c(C(=O)c1ccccc1)cn2CC(=O)Nc1ccc2c(c1)OCCO2	–	62.1	–	–
Cc1cccc(-n2c(=O)[nH]c3c(C(N)=O)nc(-c4ccccn4)nc32)c1	–	–	–	–
CC1CCN(S(=O)(=O)c2nn(C)cc2C(=O)Nc2ccc(F)cc2)CC1	–	–	–	–
CC(=O)N1CCC(C(=O)Nc2ccc(N3CCOCC3)cc2)CC1	–	–	–	–
Cc1ccc(-n2nnc(C(=O)NC3CCCC3)c2N)cc1	–	–	–	–
O=C(Nc1ccc(-c2cn3ccsc3n2)cc1)c1ccc(Cl)c([N+](=O)[O-])c1	82.3	–	–	32.2
CC12CCC(=O)N1c1ccccc1C(=O)N2c1ccc(F)cc1 (stereo not drawn)	32	–	–	–
COc1ccc(/C=C/C(=O)Nc2cccc(-c3nc4ncccc4o3)c2)cc1	–	–	–	–
COc1ccccc1CNC(=O)COc1ccccc1-c1nnc(-c2ccccc2)o1	31	–	–	–
O=S(=O)(Nc1cccc(-c2nnc(-c3ccccc3)o2)c1)c1ccccc1	–	–	–	–
O=C(c1ccccc1Cl)N1CCN(Cc2cc(=O)c3ccccc3[nH]2)CC1	–	–	–	–
COc1ccccc1NS(=O)(=O)c1cc(NC(=O)c2cccc(-c3ccc(O)cc3)c2)ccc1C	30	35	–	–
COc1ccc(Cn2c3c(c(=O)[nH]c2=O)CN(C2CCCCC2)CN3)cc1	46.6	43.5	–	–
O=C(Cn1cc(S(=O)(=O)Cc2ccccc2)c2ccccc21)NCCc1ccccc1	–	–	–	–
CC(=O)c1sc(NC(=O)c2cccc(S(=O)(=O)Nc3ccccc3F)c2)nc1-c1ccccc1	–	32	–	–
O=C(c1cnc2sccn2c1=O)N1CCN(Cc2ccccc2)CC1	–	–	–	–
Cc1ccc(C)c(S(=O)(=O)N2CCN(C(C)c3nc4ccccc4c(=O)[nH]3)CC2)c1 (stereo not drawn)	–	–	–	–
CCCn1nccc1-c1cc(C2CCN(S(C)(=O)=O)CC2)nc(C)n1	–	–	–	–
CN1C(=O)c2cc(C(=O)N3CCCCC3)nn2CC1(C)C(=O)NC1CCCC1 (stereo not drawn)	–	–	–	–
SMILES	USP30 block	USP17 inh	OTUD3 block	USP28 inh
O=S1(=O)CCN(CC2CCCO2)c2c(Oc3ccccc3)nc(F)c(Cl)c21 (stereo not drawn)	–	60.2	–	–
CCN(CC)c1nc(F)c2c(c1F)S(=O)(=O)CCN2Cc1ccccc1	–	64	–	–
O=C(CCc1ccccc1)Nc1cc(F)c2nc(N3CCCCC3)ccc2c1	–	–	–	–
C=C1CCC[C@]2(C)C[C@H]3OC(=O)C(CN(C)CC(O)c4ccc(O)cc4)[C@H]3CC12 (stereo partly drawn)	–	–	–	–
COc1ccc(OC)c(NC(=O)c2cc(Cl)ccc2OC)c1	–	62.0	–	–
Cc1ncc(CO)c2c1Oc1nc(-c3cccc(Cl)c3)nc(SCC(=O)N3CCCCC3)c1C2	–	82	–	–
CCN1CC[C@@]2(C(=O)N3CCOCC3)CCN(C(=O)Cc3ccccc3)CC[C@@H]12	–	–	–	–
CCOC(=O)c1c(N)n(CC(C)NC(=O)C2CC2)c2nc3ccccc3nc12 (stereo not drawn)	–	30	–	–
O=C(O)CSc1nnc(-c2ccc3c(c2)OCCCO3)n1C1CC1	–	–	–	–
O=C(Nc1ccccc1-c1nc(-c2ccccn2)no1)c1ccc(Cl)cc1	–	35	–	–
COc1ccc(CC(=O)Nc2c(NCc3ccccc3)c3ccccc3oc2=O)cc1	75	85	–	34
